# GPR7 antagonist – human neuropeptides B/W receptor 1 antagonism | P48145 | GPR7-expressing cells, fluorescence antagonist assay | inhibition, % at 4.4 µM | 1.1% of 290,000 active; in the data active = inhibition above about 16%, passing the limit was not always enough;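 note: cells stimulated with the agonist NPW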
# Target sequence (P48145 whole entry, looked up): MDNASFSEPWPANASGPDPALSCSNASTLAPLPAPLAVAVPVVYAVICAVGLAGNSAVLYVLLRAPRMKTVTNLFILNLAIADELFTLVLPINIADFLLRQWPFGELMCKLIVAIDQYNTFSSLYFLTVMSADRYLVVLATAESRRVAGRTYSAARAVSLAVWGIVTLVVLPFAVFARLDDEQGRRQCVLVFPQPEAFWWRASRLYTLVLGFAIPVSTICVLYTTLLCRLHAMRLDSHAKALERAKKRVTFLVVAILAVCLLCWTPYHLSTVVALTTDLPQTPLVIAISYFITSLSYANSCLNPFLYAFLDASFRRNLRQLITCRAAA
# FID counter – displaces DNA intercalator in HCV helicase counter-screen | 0.17% of 290,000 active | DNA fluorescent intercalator displacement, fluorescence | inhibition, % at 7.9 µM; in the data active = inhibition above about 37%;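 note: higher means more ethidium bromide displaced from hairpin DNA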
# KLF5 inh – inhibitors of KLF5 expression | inhibition, % at 5 µM | DLD-1 KLF5 promoter-luciferase reporter, luminescence | 0.23% of 290,000 active | AID 1700;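 active = inhibition above a per-plate limit of that plate's mean compound inhibition plus 3 SD, cut at about 60% in these data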;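 note: higher means less KLF5 promoter-driven luciferase light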
# Ba/F3 V617F tox – lowers viability of Ba/F3 cells expressing EpoR and JAK2V617F; ATP luminescence; inhibition, % at 5.6 µM; 1.1% of 220,000 active;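 active = inhibition above the campaign mean plus 3 SD over all tested compounds, cut at about 24% in these data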;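 note: cytokine-independent growth of Ba/F3 cells driven by EpoR plus mutant JAK2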
# IEC-6 cytotox – counter-screen for KLF5 inhibitors: cytotoxicity in IEC-6 cells. IEC-6 cytotoxicity, luminescence viability. inhibition, % at 5 µM. 0.78% of 290,000 active
# BaF3 parental – counter-screen for JAK2V617F inhibitors: parental Ba/F3 viability inhibitors | CellTiter-Glo ATP luminescence | inhibition, % at 5.6 µM | 1.1% of 220,000 active;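 active = inhibition above a per-campaign cutoff, the mean inhibition of all tested compounds plus 3 SD, cut at about 27% in these data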
# IEC-6 tox confirm – IEC-6 cytotoxicity, confirmation assay; shares compounds with IEC-6 cytotox; IEC-6 rat intestinal epithelial viability, luminescence; inhibition, % at 5 µM; 63% of 1,900 active; AID 1907
# Hits are given with their value; i = inactive; nt = no result given. In the library only some 2.6% were active in any assay of this set; here they are far more common. Cut-off read from the data, not from the text of the source, unless noted: active = inhibition above about 22%; inactive = the rest.
SMILES,GPR7 antagonist,FID counter,KLF5 inh,Ba/F3 V617F tox,IEC-6 cytotox,BaF3 parental,IEC-6 tox confirm
CC1CCCCC1NC(=O)CN1C(=O)c2ccccc2S1(=O)=O (configuration not stated),i,i,i,nt,i,nt,nt
CC(=O)c1cccc(CN2CCC(C(=O)Nc3ccc(-c4cccc(C)c4)cc3)CC2)c1,i,i,i,nt,i,nt,nt
CCOC(=O)C1(CCOc2ccccc2)CCN(Cc2ccc(OC)c(O)c2)CC1,i,i,i,nt,i,nt,nt
Cc1cc(C(=O)NC2CCCc3c2cnn3-c2ccc(C)c(C)c2)n(C)n1 (configuration not stated),i,i,i,nt,38,nt,27
O=C(NCc1ccccc1)C1CCCC1,i,i,i,nt,i,nt,nt
Cc1ccc(Oc2nc3ccccn3c(=O)c2/C=C(\C#N)C(=O)NC2CCS(=O)(=O)C2)c(C)c1 (configuration not stated),i,i,i,nt,56,nt,34
CCOC(=O)c1c(NC(=O)CSc2cccc[n+]2[O-])sc(C(=O)Nc2ccccc2)c1C,i,i,i,i,i,i,nt
CC(C)(c1ccccc1)c1ccc(OCCCN2CCNCC2)cc1,i,i,i,i,i,i,nt
COc1ccc(/C=N/NC(=O)c2cc3c(OC)ccc(OC)c3[nH]2)cc1O,i,i,i,nt,40,nt,i
CCC(=O)N1CCN(c2ccccc2NC(=O)c2ccc([N+](=O)[O-])o2)CC1,i,i,i,nt,38,nt,i
CCC(C)c1ccccc1NC(=O)CN(C)CCOc1ccc(Cl)cc1 (configuration not stated),i,i,i,nt,i,nt,nt
COc1cc(/C=C/C(=O)c2ccc3c(c2)OCCO3)cc(Br)c1OCC(=O)N(C)C,i,i,i,nt,24,nt,i
COCCCNC(=S)NNC(=S)NCCCOC,i,i,i,i,22,i,i
CCN(CC)CCCOc1ccc(Cl)c(Cl)c1,i,i,i,i,i,i,nt
CCN1CCc2c(sc(NC(=O)c3cc4ccccc4cc3OC)c2C(N)=O)C1,i,i,i,nt,27,nt,i
C=CCN1C(=O)N/C(=C/c2ccc(N3CCOCC3)o2)C1=O,i,i,i,95,32,78,i
COc1cc2cc(-c3ccc(O)cc3O)nc(C)c2cc1OC,i,i,i,nt,22,nt,i
C/C(=N\NC(=O)c1nnn(-c2nonc2N)c1CN1CCc2ccccc21)c1ccccc1O,i,i,i,nt,54.2,nt,55.7
Cc1ccc(SCC(=O)c2c(C)nc3cc(C)ccn23)cc1,i,i,i,i,i,i,nt
CC(C)CCC(O)(CCC(C)C)C(=O)NNc1ccccc1,i,i,i,i,i,i,nt
O=C(NC(=S)Nc1cc([N+](=O)[O-])ccc1Cl)c1ccccc1,i,i,i,i,i,i,nt
O=C(C1CC1)N1CCN(c2nc3ccccc3s2)CC1,i,i,i,i,i,i,nt
O=C(CN1CCN(Cc2ccccc2)CC1)N=Nc1c(O)[nH]c2ccccc12,i,i,i,i,23,i,i
Cc1ccc(NC(=O)c2ccccc2)cc1,i,i,i,i,i,i,nt
CC1=Nc2cc(C(=O)NCC3CCCO3)ccc2Sc2ccc(Br)cc21 (configuration not stated),i,i,i,i,43,i,29
SMILES,GPR7 antagonist,FID counter,KLF5 inh,Ba/F3 V617F tox,IEC-6 cytotox,BaF3 parental,IEC-6 tox confirm
CC(NC(=O)C1CCN(c2nnc(-n3cccc3)s2)CC1)C12CC3CC(CC(C3)C1)C2 (configuration not stated),i,i,i,i,i,i,nt
Cc1cccc(Nc2nc(N3CCOCC3)nc(N3CCOCC3)n2)c1,i,i,i,nt,64,nt,37
Cc1cc(NC(=O)c2cc(-c3ccncc3)nc3c(C)cccc23)no1,i,i,i,41,60,50,44
Cc1cc(=O)oc2cc(OCCc3ccccc3)ccc12,i,i,i,nt,44,nt,22
O=C(Nc1nc(-c2ccccn2)cs1)C1CCCC1,i,i,i,i,25,i,i
O=C(Nc1nc(-c2ccccn2)cs1)c1ccc(S(=O)(=O)N2CCCCC2)cc1,i,i,i,55,50,56,54
NC1=C(Br)C(=O)c2ccccc2C1=O,i,i,i,i,29.2,i,i
CCOc1ccc(-c2c[n+]3c(n2-c2ccccc2)CCCCC3)cc1,25,i,i,89,25,70,i
Cc1oc(-c2cccs2)nc1CN1CCN(C2CCCC2)C(CCO)C1 (configuration not stated),i,i,i,i,i,i,nt
CCCCNCC(=O)Nc1sc(C)c(C)c1C(=O)OCC,i,i,i,i,i,i,nt
CCN(CC)S(=O)(=O)c1cc(C(=O)N2CCc3ccccc32)ccc1Cl,i,i,i,i,i,i,nt
CCOc1ccc(-c2cc3cc(OC)c(OC)cc3c(C)n2)cc1,i,i,i,i,i,i,nt
CCCCOc1ccc(C(O)(CCC)CCN2CCOCC2)cc1 (configuration not stated),i,i,i,i,i,i,nt
C1=Nc2c(NCc3ccccc3)ncnc2Oc2ccccc21,i,i,i,i,26,i,24
CSc1nc(N2CCOCC2)c2c(c1C#N)CC(C(C)C)OC2 (configuration not stated),i,i,i,nt,i,nt,nt
Oc1ccc(Oc2ccc3c(C(F)(F)F)cc(C(F)(F)F)nc3n2)cc1,i,i,i,i,i,i,nt
O=C(O)CNC(=O)/C(=C\c1ccco1)NC(=O)c1ccco1,i,i,i,nt,i,nt,nt
CCCNc1nc(-c2ccccc2)c(C(=O)OCC)cc1C#N,i,i,i,59,46,58,75
CNC(=O)c1ccc(S(=O)(=O)c2ccc(Cl)cc2)c(NC(C)=O)c1,i,i,i,nt,i,nt,nt
COC(=O)C1=C(C)N(Cc2ccccc2)C(=NCCc2ccccn2)N[C@H]1c1cccc(F)c1,i,i,i,nt,i,nt,nt
COc1cccc(CN(C)Cc2cc(=O)oc3c(C)c(C)ccc23)c1,i,i,i,nt,61,nt,39
COC(=O)Nc1nc2ccc(-c3n[nH]c(=O)c4ccccc34)cc2[nH]1,i,i,i,i,i,i,nt
CC1(C)CC(NNCCC#N)=CC(=[N+]2CCCC2)C1,i,i,i,i,i,i,nt
CC1=CC(=C2C(=O)c3ccccc3C2=O)C=C(C)O1,i,i,i,i,i,i,nt
CCOC(=O)c1c(CSC(=N)N)n(C)c2cc(Br)c(OC(C)=O)cc12,i,i,i,i,24,i,i
CC(=O)O[C@H]1C(=O)[C@@]2(C)C([C@H](OC(=O)c3ccccc3)[C@]3(O)C[C@H](OC(=O)[C@H](O)[C@@H](NC(=O)c4ccccc4)c4ccccc4)C(C)=C1C3(C)C)[C@]1(OC(C)=O)CO[C@@H]1C[C@H]2O (some centres not stated),i,i,i,nt,84,nt,77
Cc1cccc(C)c1NS(=O)(=O)c1ccc(-c2cnc(C3CC3)o2)cc1,i,i,i,nt,94,nt,72
Cn1c(COc2ccccc2O)[n+](C)c2ccccc21,i,i,i,nt,i,nt,nt
O=C(CC1Oc2ccccc2NC1=O)NCc1ccccc1 (configuration not stated),i,i,i,i,i,i,nt
CC(C)(C)C(=O)Cn1ncc(Br)c(Br)c1=O,i,i,i,i,29.4,i,i
